Laboratory results reported in PubChem BioAssay.
Active and inactive are the calls of the source.

assay: JC-1 mitochondrial signal, unstimulated adipocytes – cell-based, JC-1 fluorescence, 3T3-L1 adipocytes, 24 h, 100 nL compound, profiling panel (AID 1168); settings: JC-1 mitochondrial fluorescence, higher = more signal, called active from +8 up or from −8 down; also: test concentration not given here

z-score, inactive:
Cc1ccc(S[C@]2(C(=O)O)CC(=O)N(Cc3cc(C(F)(F)F)cc(C(F)(F)F)c3)[C@@H]2c2ccc(CO)cc2)cc1 -0.717
CC(C)Cc1ccc(CN2CC[C@@H](NC(=O)Nc3ccccc3)C2)cc1 0.465
C=CC1c2cc(O)c(OC)cc2CCN1Cc1cc2c(cc1Br)OCO2 (stereo not given) -0.196
O=C1O[C@H](c2ccccc2)[C@H](c2ccccc2)N2[C@H]1[C@@H](C(=O)N1CCN(c3ncccn3)CC1)[C@]1(C(=O)Nc3ccc(C#CC4(O)CCCCCC4)cc31)[C@H]2c1ccc(OCCO)cc1 -0.309
COC(=O)C(CC#Cc1ccc2c(c1)[C@]1(C(=O)N2)[C@H](c2ccccc2OCCO)N2[C@H](c3ccccc3)[C@H](c3ccccc3)OC(=O)[C@H]2[C@@H]1C(=O)NC[C@H](O)c1ccccc1)C(=O)OC 1.01
Cc1ccccc1C(O)C1C=CC2C(=O)N(C)C(=O)C2N1N(c1ccccc1)c1ccccc1 (stereo not given) -0.41
CCC[C@@H]1C[C@@]1(CCC)[C@@H](NC(=O)OCc1ccccc1)c1ccc(-c2ccccc2)cc1 0.258
CN(C)C(=O)C1N=C(c2ccc(OCCCO)cc2)N(c2ccccc2)O1 (stereo not given) 0.756
O=C1O[C@H](c2ccccc2)[C@H](c2ccccc2)N2[C@H]1[C@@H](C(=O)O)[C@]1(C(=O)Nc3ccc(C#CC4=CCCCC4)cc31)[C@H]2c1ccc(O)cc1 0.0262
C=CCOC(=O)[C@H]1[C@@H]2C(=O)O[C@@H](c3ccccc3)[C@@H](c3ccccc3)N2[C@@H](c2ccc(OCCOC(=O)[C@H]3C[C@H]4C(=O)N[C@@H](CCCCNC(C)=O)C(=O)N4[C@H]3c3ccc(O)cc3)cc2)[C@]12C(=O)Nc1ccccc12 -0.0783
